Compound activity from PubChem.
Compounds with a hit are over-represented: about 3.5% of the library has one in this group of screens.
TEAD-YAP inh: TEAD-YAP interaction inhibition. hit rate 1.4% among 640,000. HEK-TIYL cells, TEAD-Gal4/YAP UAS-luciferase luminescence. inhibition, % at 9.12 µM. AID 1259422; in the data active = inhibition above about 32%;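 note: 0% = median of test compound wells and 100% = reference inhibitor wells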
MITF inh: inhibitors of human MITF; hit rate 0.91% among 650,000; inhibition, % at 2.6 µM; AlphaScreen MITF homodimerization, bead proximity signal; AID 1259374; O75030; in the data active = inhibition above about 50%;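 note: 0% = vehicle wells with protein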
Target sequence (O75030 whole entry, looked up): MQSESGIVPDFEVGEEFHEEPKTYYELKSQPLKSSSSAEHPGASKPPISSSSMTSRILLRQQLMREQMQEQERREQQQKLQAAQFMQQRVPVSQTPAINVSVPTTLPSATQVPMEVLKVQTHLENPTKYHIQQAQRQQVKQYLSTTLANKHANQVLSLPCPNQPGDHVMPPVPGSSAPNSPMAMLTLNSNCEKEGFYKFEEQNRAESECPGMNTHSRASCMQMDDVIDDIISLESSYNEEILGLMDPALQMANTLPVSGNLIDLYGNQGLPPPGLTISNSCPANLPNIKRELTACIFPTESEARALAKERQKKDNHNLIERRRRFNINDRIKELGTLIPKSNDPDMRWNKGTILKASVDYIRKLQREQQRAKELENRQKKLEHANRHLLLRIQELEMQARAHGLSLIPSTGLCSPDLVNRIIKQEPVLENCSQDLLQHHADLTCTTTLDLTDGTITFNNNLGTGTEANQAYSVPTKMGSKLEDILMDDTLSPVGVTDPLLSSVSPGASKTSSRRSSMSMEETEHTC
FBW7 act: human FBW7 E3 ligase activation, primary screen | Q969H0 | AlphaScreen FBW7–phospho-cyclin E peptide binding, activator screen | normalized activity (activation), % at 26.1 µM | hit rate 0.13% among 650,000; in the data active = normalized activity above about 1.9%;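 note: purified mutant Fbw7 with reduced substrate affinity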
GPR151 activ: human GPR151 activation | Q8TDV0 | PathHunter beta-arrestin GPR151 cells, luminescence | activation, % at 11.2 µM | hit rate 1% among 650,000 | AID 1508602; in the data active = activation above about 4.9%;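 note: 0% = median of compound wells and 100% = cells with positive control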
The depositor's hits bear a star.

SMILES | TEAD-YAP inh | MITF inh | FBW7 act | GPR151 activ
CCOC(=O)c1c(NC(=O)C(C)Sc2nnc(CNC(=O)Cc3ccccc3)n2-c2ccc(F)cc2)sc2c1CCC2 (configuration not stated) | 2 | 2 | 0 | 1
CS(=O)(=O)N1CCCC(C(=O)N2CCN(c3nc4ccc(F)cc4s3)CC2)C1 (configuration not stated) | -2 | -19 | 0 | -1
COc1ccc(-c2cc3ccc(O)c(CN4CCOCC4)c3oc2=O)cc1 | -3 | 8 | 0 | -1
COc1ccc(C(c2ccc3cccnc3c2O)N2CCOCC2)cc1 (configuration not stated) | 80* | 18 | -1 | -1
COc1ccc(Nc2nc(Cl)nc(NC3CCCC3)n2)cc1 | -10 | 21 | 0 | -2
COCCCNC(=O)/C(C#N)=C/c1cn(Cc2ccccc2)c2ccccc12 | 44* | 5 | 1 | 3
O=C(Nc1cc(=O)[nH]c(=O)[nH]1)c1cccc(Br)c1 | 44* | 13 | 1 | 0
Cc1ccc(C(NC(=O)c2ccccc2)c2ccc3cccnc3c2O)cc1 (configuration not stated) | 24 | 6 | 0 | -1
CC(C)(CO)NC(=O)c1cc(-c2ccc(Cl)cc2Cl)on1 | 48* | -15 | 0 | -1
COc1cccc(C(=O)N/N=C(\C)CC(=O)Nc2ccc(Br)cc2)c1 | -1 | 9 | 1 | 0
CC(=O)Nc1ccc(C2=N/C(=C/c3ccc(OCc4ccccc4)cc3)C(=O)O2)cc1 | 43* | 1 | 0 | 1
COCCOC(=O)c1[nH]c2c(c1C)C(=O)CC(c1ccccc1Cl)C2 (configuration not stated) | 40* | 3 | 0 | 0
Oc1ccc(/C=N/Nc2nc3ccccc3[nH]2)c(O)c1 | 16 | 65* | -1 | -1
COC(=O)c1ccc2c(c1)C1C=CCC1C(c1ccc([N+](=O)[O-])cc1)N2 (configuration not stated) | -4 | -6 | 0 | 0
O=C(COc1ccccc1CNC1CCCC1)NCc1ccccc1 | -3 | 14 | 0 | 0
CN(Cc1ccccc1)Cc1cccnc1 | 12 | 40 | 0 | 3
COc1cncc(-c2cnc3ccc(NC4CCOCC4)nn23)c1 | 42* | 11 | 0 | 1
CN(C)c1ccc(CC(=O)c2nc3ccccc3s2)cc1 | 34* | 10 | 0 | -2
O=C(Nc1ccccc1C(=O)N1CCCC1)c1ncoc1-c1ccccc1C(F)(F)F | 63* | -12 | 0 | 0
CCC(=O)N1CCc2cc(S(=O)(=O)NC(C(=O)Nc3cc(C)ccn3)C(C)C)ccc21 (configuration not stated) | -2 | 14 | 0 | 0
COc1cccc(NC(=O)c2cnc(N3CCN(c4ccccn4)CC3)c3ccccc23)c1 | 62* | -4 | 0 | 1
O=C(c1ccc([N+](=O)[O-])cc1)N1CCCc2ccccc21 | -10 | 12 | 0 | -1
CC(C)n1cnc2c(NC3CC3)nc(N3CCN(c4ccccn4)CC3)nc21 | 35* | 12 | 0 | 2
Cc1ccnc(NC(c2ccncc2)c2ccc3cccnc3c2O)c1 (configuration not stated) | 79* | 113* | 0 | 1
O=C(NC1CC1)c1ccc(-c2nc(NCCOc3ccccc3)c3ncn(-c4ccccc4)c3n2)cc1 | -2 | 4 | 0 | 2
SMILES | TEAD-YAP inh | MITF inh | FBW7 act | GPR151 activ
CCc1c(C(=O)N/N=C/c2cccc(OC)c2O)nnn1-c1nonc1N | 74* | 20 | 0 | 0
O=C(Cc1cccc2ccccc12)Nc1nnc(-c2ccc3c(c2)OCCO3)o1 | 1 | 6 | 0 | 0
CNC(=O)c1ccccc1Nc1nc(Nc2ccc(N3CCOCC3)c(F)c2)ncc1Cl | 63* | -3 | 0 | 2
COc1ccc(Cc2nnc(SCC(=O)Nc3cc(F)ccc3C)n2C)cc1 | 13 | 11 | 0 | -1
COc1ccc(NC(=O)COc2ccc(/C=N/NC(=S)NC(C)C)cc2OC)cc1 | 33* | 6 | 0 | -1
COc1ccc(NC(=O)c2cnc(N3CCN(c4ccccn4)CC3)c3ccccc23)cc1OC | 84* | 2 | 0 | 2
CSCC(=O)NCC1Cc2cc(F)cc(-c3ccc(C(C)=O)s3)c2O1 (configuration not stated) | 4 | 3 | 0 | -1
CC(C)CC(=O)N1CCN(C(=O)c2cccs2)CC1 | 6 | 7 | 0 | -1
COc1cc(C2C(C(=O)OCCOc3ccccc3)=C(C)NC3=C2C(=O)CC(c2ccc(Cl)cc2)C3)cc(Cl)c1O (configuration not stated) | 13 | 15 | 0 | -1
CC1CN(CCOCCOc2ccc(Cl)cc2Br)CC(C)O1 (configuration not stated) | -9 | 30 | 0 | -1
COc1cccc(CC2=NOC(C(=O)NCCC(c3ccccc3)c3ccco3)C2)c1 (configuration not stated) | -2 | -10 | 0 | 3
O=C1c2ccccc2C(=O)N1/N=C/c1ccc(O)c(O)c1O | -5 | 92* | 0 | 1
CCC(=O)NCC(c1ccco1)N1CCN(c2ccccc2)CC1 (configuration not stated) | -8 | -5 | 0 | 0
CCN1CCN(CC(=O)Nc2ccc(C)cc2)C(=O)C1=O | -9 | 7 | 0 | 1
Cc1cccc(-c2c(C#N)cnc3cc(C)nn23)c1 | 33* | -7 | 0 | 0
Cc1cc(OCN2C(=O)c3ccccc3C2=O)ccc1Cl | -5 | 5 | 0 | -1
CCOC(=O)C1CCCN(C(=O)Cc2c(F)cccc2Cl)C1 (configuration not stated) | -4 | -3 | 0 | 0
CCCCOc1ccc(-c2nn(-c3ccccc3)cc2/C=c2\sc3nc(=O)c(Cc4ccccc4)nn3c2=O)cc1C | 4 | 76* | 0 | -1
CC(C)[C@H](CO)n1c(=O)[nH]c2ncc(-c3ccsc3)nc21 | -3 | 27 | 0 | 2
O=c1c(O)cccc2cc(O)c(O)c(O)c12 | -6 | 90* | 0 | 3
CCOC(=O)C(NC(=O)CC)(Nc1sc2c(c1C(=O)OC)CCN(C)C2)C(F)(F)F (configuration not stated) | -11 | -6 | 3.4* | -1
O=C(NC1CCCCC1)C(c1cccs1)N(Cc1ccco1)C(=O)c1ccccn1 (configuration not stated) | -3 | 0 | 0 | -1
Cc1ccc(Cl)cc1N1CCN(C(=O)c2ccc(=O)[nH]c2)CC1 | 11 | 13 | 0 | 3
COc1cc2nc(Oc3ccccc3)nc(Nc3ccc(N4CCOCC4)cc3)c2cc1OC | 42* | 1 | 0 | 2
O=C(CN1CCOCC1)NNc1nc(-c2ccccc2)c2cc(Cl)ccc2n1 | 19 | 3 | 0 | 1
O=C(CN1C(=O)c2ccccc2C1=O)NNC(=O)c1cc2c(s1)CCCC2 | -8 | -4 | 0 | 0
COc1ccc(C(=O)Nc2cc(C(=O)N3CCN(c4ccccc4Cl)CC3)ccc2N2CC3CC(C2)c2cccc(=O)n2C3)cc1 (configuration not stated) | 9 | 22 | 0 | 1
COc1ccc(O)c(/C=N/NC(=O)c2ccccc2O)c1 | 65* | 43 | 1 | 1
CC(C)Oc1ccc(N2CC(C(=O)Nc3nccs3)CC2=O)cc1 (configuration not stated) | -4 | -11 | 0 | 0
COc1ccc(C(c2nnnn2C(C)C)N2CCN(c3ccccc3OC)CC2)cc1 (configuration not stated) | -5 | 3 | 0 | -1
